What follows are molecules tested against T1, Dual specificity tyrosine-phosphorylation-regulated kinase 2 (Homo sapiens) (UniProt Q92630). Conditions: at 1 µM.
T1 sequence (whole entry): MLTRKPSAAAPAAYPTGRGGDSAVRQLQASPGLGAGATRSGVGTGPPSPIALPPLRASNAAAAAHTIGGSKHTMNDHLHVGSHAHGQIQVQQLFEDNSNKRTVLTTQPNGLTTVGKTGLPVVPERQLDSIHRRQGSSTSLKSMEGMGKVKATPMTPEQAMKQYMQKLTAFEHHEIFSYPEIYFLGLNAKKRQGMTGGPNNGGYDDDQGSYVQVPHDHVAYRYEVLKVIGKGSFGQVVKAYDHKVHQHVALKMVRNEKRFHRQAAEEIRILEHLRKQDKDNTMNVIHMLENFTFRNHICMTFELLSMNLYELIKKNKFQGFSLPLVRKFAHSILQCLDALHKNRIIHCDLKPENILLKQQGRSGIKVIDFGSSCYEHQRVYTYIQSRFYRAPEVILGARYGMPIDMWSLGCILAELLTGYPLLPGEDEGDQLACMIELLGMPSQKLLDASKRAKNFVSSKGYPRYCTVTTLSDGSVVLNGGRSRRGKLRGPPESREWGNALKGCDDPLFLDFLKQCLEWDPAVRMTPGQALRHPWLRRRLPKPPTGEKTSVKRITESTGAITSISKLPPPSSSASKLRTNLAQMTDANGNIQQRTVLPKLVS

Row | Compound | inhibition
1 | CS(=O)(=O)CCNCc1cc(-c2cc3c(Nc4ccc(OCc5cccc(F)c5)c(Cl)c4)ncnc3s2)cs1 | 8.37%
2 | CCC(=O)Nc1ccc(C)c(-c2ccc(C(=O)NCC3CC3)cc2)c1 | 2.91%
3 | COc1cc(Nc2ncc3c(C)nc(-c4cccc(C(F)(F)F)c4)n3n2)cc(OC)c1OC | 3.63%
4 | Fc1ccc(-c2nc3n(c2-c2ccncc2)CCS3)cc1 | 2.31%
5 | NC(=O)c1cc(-c2ccncc2)cc(-c2ccccc2)c1N | 4.25%
6 | CCc1nccc2c1nc(-c1nonc1N)n2CC | 3.18%
7 | CN(C)c1ccc2c(c1)/C(=C/Nc1ccc(S(N)(=O)=O)cc1)C(=O)N2 | 4.74%
8 | CS(=O)(=O)CCNCc1ccc(-c2ccc3ncnc(Nc4ccc(OCc5ccccc5)c(Br)c4)c3c2)o1 | 1.15%
9 | Cc1nnc(-c2ccc(C)c(-c3ccc(C(=O)NCc4ccc(Cl)cc4)cc3)c2)o1 | 3.03%
10 | Cc1ccc(C(=O)NC2CCC2)cc1-c1ccc(C(=O)NCC2CC2)cc1 | 3.3%
11 | Clc1ccc(CNc2nccc(-c3cnn4ncccc34)n2)cc1 | 7.51%
12 | c1ccc(-c2n[nH]cc2-c2ccnc(-c3ccc(OCCN4CCOCC4)cc3)c2)nc1 | -1.36%
13 | CCS(=O)(=O)c1ccc(OC)c(Nc2ncc(-c3cccc(-c4ccccc4F)c3)o2)c1 | 10.3%
14 | COc1cc2ncn(-c3cc(OCc4cccs4)c(C(N)=O)s3)c2cc1OC | 4.35%
15 | O=C1Nc2ccccc2/C1=C/Nc1ccc(-n2cncn2)cc1 | 6.8%
16 | C/C(Nc1ccc(S(N)(=O)=O)cc1)=C1/C(=O)Nc2ccccc21 | 3.79%
17 | CCc1cccc(CC)c1/C=C/c1cncc(C(=O)NC)c1 | 2.5%

Row | Compound | inhibition
18 | NC(=O)c1cc(-c2ccc(F)cc2)cc(-c2ccncc2)c1N | 5.04%
19 | O=C(NCC1CC1)c1ccc(-c2cccc(C(=O)NC3CC3)c2)cc1 | 3.38%
20 | COc1ccc2ncn(-c3cc(O[C@H](C)c4ccccc4Cl)c(C(N)=O)s3)c2c1 | 2.75%
21 | O=C1Nc2ccc(I)cc2C1=Cc1cc(Br)c(O)c(Br)c1 | 8.06%
22 | Fc1ccc(-c2ncn(CCCN3CCOCC3)c2-c2ccncc2)cc1 | 0.55%
23 | COc1ccc2cc(-c3c(-c4ccncc4)nc(-c4ccc([S+](C)[O-])cc4C)n3C)ccc2c1 (stereo not drawn) | 0%
24 | COC(=O)Nc1nc2ccc(Sc3ccc(NC(=O)Nc4cc(C(F)(F)F)ccc4F)cc3)cc2[nH]1 | 0.89%
25 | CN(C)CCCNc1nccc(-c2c(-c3ccc(F)cc3)nn3cc(C(F)(F)F)ccc23)n1 | 2.09%
26 | CCS(=O)(=O)c1ccc(OC)c(Nc2ncc(-c3ccccc3Cl)o2)c1 | 11.8%
27 | Fc1ccc(-c2c(-c3ccncc3)nc3n2CCS3)cc1 | 1.86%
28 | CCN(CC)Cc1ccc(Nc2nccc(-c3cnn4ncccc34)n2)cc1 | 25.7%
29 | COc1cc2ncn(-c3cc(OCCc4ccccc4)c(C(N)=O)s3)c2cc1OC | 4.14%
30 | Cc1ccc(NC(=O)c2ccoc2)cc1-c1ccc(C(=O)NCC2CC2)cc1 | 0.34%
31 | NS(=O)(=O)c1ccc(N/N=C2\C(=O)Nc3ccc(C(=O)NCCCn4ccnc4)cc32)cc1 | 16.2%
32 | NCc1ccc(-n2c(-c3nonc3N)nc3cnccc32)cc1 | 4.54%
33 | COc1cccc(-n2cnc3c(N/N=C/c4ccncc4)ncnc32)c1 | 2.96%
34 | C[C@@H](Oc1cc(-n2cnc3ccc(OC4CCN(C)CC4)cc32)sc1C(N)=O)c1ccccc1Cl | 7.45%

The molecules below were run against Glycogen synthase kinase-3 alpha (Homo sapiens) (UniProt P49840). Conditions: at 0.1 µM.
Chain of Glycogen synthase kinase-3 alpha (Homo sapiens) (P49840 2-483 limits assumed): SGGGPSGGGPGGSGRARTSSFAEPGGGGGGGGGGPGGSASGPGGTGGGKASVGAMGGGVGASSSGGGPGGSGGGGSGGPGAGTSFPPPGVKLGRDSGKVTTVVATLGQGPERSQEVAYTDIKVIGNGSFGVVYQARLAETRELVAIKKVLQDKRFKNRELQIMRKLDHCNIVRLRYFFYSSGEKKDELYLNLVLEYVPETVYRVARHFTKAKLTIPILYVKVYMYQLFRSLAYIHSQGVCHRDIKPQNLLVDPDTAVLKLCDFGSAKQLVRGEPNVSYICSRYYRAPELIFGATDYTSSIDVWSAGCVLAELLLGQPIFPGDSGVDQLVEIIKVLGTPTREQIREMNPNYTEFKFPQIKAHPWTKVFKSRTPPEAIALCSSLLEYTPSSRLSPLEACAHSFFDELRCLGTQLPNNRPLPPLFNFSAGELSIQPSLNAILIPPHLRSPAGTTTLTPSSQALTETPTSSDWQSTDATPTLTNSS

Row | Compound | inhibition
35 | CS(=O)(=O)CCNCc1cc(-c2cc3c(Nc4ccc(OCc5cccc(F)c5)c(Cl)c4)ncnc3s2)cs1 | 2.31%
36 | CCC(=O)Nc1ccc(C)c(-c2ccc(C(=O)NCC3CC3)cc2)c1 | 1.84%
37 | COc1cc(Nc2ncc3c(C)nc(-c4cccc(C(F)(F)F)c4)n3n2)cc(OC)c1OC | 2.88%
38 | Fc1ccc(-c2nc3n(c2-c2ccncc2)CCS3)cc1 | -0.87%
39 | NC(=O)c1cc(-c2ccncc2)cc(-c2ccccc2)c1N | 3.97%
40 | CCc1nccc2c1nc(-c1nonc1N)n2CC | 0.44%
41 | CN(C)c1ccc2c(c1)/C(=C/Nc1ccc(S(N)(=O)=O)cc1)C(=O)N2 | 8.28%
42 | CS(=O)(=O)CCNCc1ccc(-c2ccc3ncnc(Nc4ccc(OCc5ccccc5)c(Br)c4)c3c2)o1 | -0.62%
43 | Cc1nnc(-c2ccc(C)c(-c3ccc(C(=O)NCc4ccc(Cl)cc4)cc3)c2)o1 | 0.36%
44 | Cc1ccc(C(=O)NC2CCC2)cc1-c1ccc(C(=O)NCC2CC2)cc1 | 1.01%
45 | Clc1ccc(CNc2nccc(-c3cnn4ncccc34)n2)cc1 | 2.42%
46 | c1ccc(-c2n[nH]cc2-c2ccnc(-c3ccc(OCCN4CCOCC4)cc3)c2)nc1 | 5.19%
47 | CCS(=O)(=O)c1ccc(OC)c(Nc2ncc(-c3cccc(-c4ccccc4F)c3)o2)c1 | 2.37%
48 | COc1cc2ncn(-c3cc(OCc4cccs4)c(C(N)=O)s3)c2cc1OC | 0.28%
49 | O=C1Nc2ccccc2/C1=C/Nc1ccc(-n2cncn2)cc1 | 17.3%
50 | C/C(Nc1ccc(S(N)(=O)=O)cc1)=C1/C(=O)Nc2ccccc21 | 1.25%
51 | CCc1cccc(CC)c1/C=C/c1cncc(C(=O)NC)c1 | 2.14%

Row | Compound | inhibition
52 | NC(=O)c1cc(-c2ccc(F)cc2)cc(-c2ccncc2)c1N | 1.24%
53 | O=C(NCC1CC1)c1ccc(-c2cccc(C(=O)NC3CC3)c2)cc1 | 1.5%
54 | COc1ccc2ncn(-c3cc(O[C@H](C)c4ccccc4Cl)c(C(N)=O)s3)c2c1 | -1.42%
55 | O=C1Nc2ccc(I)cc2C1=Cc1cc(Br)c(O)c(Br)c1 | 0.99%
56 | Fc1ccc(-c2ncn(CCCN3CCOCC3)c2-c2ccncc2)cc1 | -0.11%
57 | COc1ccc2cc(-c3c(-c4ccncc4)nc(-c4ccc([S+](C)[O-])cc4C)n3C)ccc2c1 (stereo not drawn) | 7.28%
58 | COC(=O)Nc1nc2ccc(Sc3ccc(NC(=O)Nc4cc(C(F)(F)F)ccc4F)cc3)cc2[nH]1 | 0.12%
59 | CN(C)CCCNc1nccc(-c2c(-c3ccc(F)cc3)nn3cc(C(F)(F)F)ccc23)n1 | 2.87%
60 | CCS(=O)(=O)c1ccc(OC)c(Nc2ncc(-c3ccccc3Cl)o2)c1 | 0.38%
61 | Fc1ccc(-c2c(-c3ccncc3)nc3n2CCS3)cc1 | -2.59%
62 | CCN(CC)Cc1ccc(Nc2nccc(-c3cnn4ncccc34)n2)cc1 | 24.4%
63 | COc1cc2ncn(-c3cc(OCCc4ccccc4)c(C(N)=O)s3)c2cc1OC | 0.82%
64 | Cc1ccc(NC(=O)c2ccoc2)cc1-c1ccc(C(=O)NCC2CC2)cc1 | 11%
65 | NS(=O)(=O)c1ccc(N/N=C2\C(=O)Nc3ccc(C(=O)NCCCn4ccnc4)cc32)cc1 | 40.6%
66 | NCc1ccc(-n2c(-c3nonc3N)nc3cnccc32)cc1 | 25.6%
67 | COc1cccc(-n2cnc3c(N/N=C/c4ccncc4)ncnc32)c1 | 3.64%
68 | C[C@@H](Oc1cc(-n2cnc3ccc(OC4CCN(C)CC4)cc32)sc1C(N)=O)c1ccccc1Cl | -1.18%
